# Test results: the supplement of paper PMC11018630
# Counter-ions that a name gives are not always drawn. ± gives the standard deviation of the averaged measurements. Whole data set: some 1,100 compounds, median “day of extracellular matrix detachment from plate” near 16, cut for the lowest 2% near 10. The sample as a whole holds a higher share of the lowest values than the screen did. Where a SMILES comes first, the peptide text is derived from it. Bridges are numbered along the chain shown (N, C = ends). [ ]: non-standard residue; d: D form. Orn = NCCC[C@H](N)C(=O)O; Mpa = O=C(O)CCS
# Test system: RDEB dermal fibroblasts EB71
# Assay: day of extracellular matrix detachment from plate (days); higher = delayed detachment (less fibrotic matrix)
# Details: compound concentration: 10 uM
row,SMILES,day of extracellular matrix detachment from plate
1,O=c1sn(-c2cccc3ccccc23)c(=O)n1Cc1ccccc1 [Tideglusib],18.7 ± 4
2,CC1(C)Cc2c(-c3ccccc3)c(-c3ccc(Cl)cc3)c(CC(=O)O)n2C1 [Licofelone],16
3,NC(=O)c1ccc(I)c([N+](=O)[O-])c1 [Iniparib (BSI-201)],12.3 ± 1.1
4,CC(=O)Nc1ccccc1 [Acetanilide],10 ± 1.7
5,CC(=O)Nc1ccc(O)cc1 [Acetaminophen],11
6,CCOc1ccc(NC(C)=O)cc1 [Phenacetin],12
7,C=C1[C@H](CO)[C@@H](O)C[C@@H]1n1cnc2c(=O)[nH]c(N)nc21 [Entecavir Hydrate],12.7 ± 2.9
8,CCOc1nc2cccc(C(=O)OCc3oc(=O)oc3C)c2n1Cc1ccc(-c2ccccc2-c2noc(=O)[nH]2)cc1 [Azilsartan Medoxomil],19 ± 1.7
9,CCCCCC(=O)O[C@]1(C(C)=O)CC[C@H]2[C@@H]3CCC4=CC(=O)CC[C@]4(C)[C@H]3CC[C@@]21C [Hydroxyprogesterone caproate],20
10,C[C@@H]1C[C@H]2[C@@H]3CCC4=CC(=O)C=C[C@]4(C)[C@@]3(Cl)[C@@H](O)C[C@]2(C)[C@@]1(OC(=O)c1ccco1)C(=O)CCl [Mometasone furoate],29.5 ± 7.1
11,C[C@H](Cc1cc2c(c(C(N)=O)c1)N(CCCO)CC2)NCCOc1ccccc1OCC(F)(F)F [Silodosin],11
12,CCCC(=O)OCOC(=O)C1=C(C)NC(C)=C(C(=O)OC)C1c1cccc(Cl)c1Cl (stereo not drawn) [Clevidipine Butyrate],19.3 ± 6.3
13,CC(=O)OCC(=O)[C@H]1CC[C@H]2[C@@H]3CCC4=CC(=O)CC[C@]4(C)[C@H]3CC[C@]12C [Deoxycorticosterone acetate],13
14,C=C1/C(=C\C=C2/CCC[C@]3(C)[C@@H]([C@H](C)CCCC(C)C)CC[C@@H]23)C[C@@H](O)C[C@@H]1O [Alfacalcidol],36
15,CCCCCCCC(=O)N[C@H](CN1CCCC1)[C@H](O)c1ccc2c(c1)OCCO2 [Eliglustat Tartrate],18.3 ± 7.6
16,COc1ccc(-c2ccc3cc(C(=O)O)ccc3c2)cc1C12CC3CC(CC(C3)C1)C2 [Adapalene],16
17,Cc1c(F)cc(C(=O)NC2CC2)cc1-c1ccc(C(=O)NCC(C)(C)C)cn1,16 ± 1.4
18,CCCCCCCCCCCCCCCC(=O)O[C@@H]1[C@@H](O)[C@@H](O)[C@@H]([C@H](NC(=O)[C@@H]2C[C@@H](CCC)CN2C)[C@H](C)Cl)O[C@@H]1SC [Clindamycin palmitate HCl],18
19,Cc1cn([C@H]2O[C@@H](CO)[C@H](O)[C@H]2F)c(=O)[nH]c1=O [Clevudine],15.3 ± 2.3
20,O=C(O)CCCN1CCC(O[C@@H](c2ccc(Cl)cc2)c2ccccn2)CC1 [Bepotastine Besilate],18.7 ± 4
21,CCOc1ccc(C[C@H]2NC(=O)CCSSC[C@@H](C(=O)N3CCC[C@H]3C(=O)N[C@@H](CCCN)C(=O)NCC(N)=O)NC(=O)[C@H](CC(N)=O)NC(=O)[C@H]([C@@H](C)O)NC(=O)[C@H]([C@@H](C)CC)NC2=O)cc1 [Atosiban Acetate] ([Mpa][dY](Et)ITNCP[Orn]G-NH2; disulfide 1-6),19 ± 3
22,C=C1c2cccc(O)c2C(=O)C2=C(O)[C@]3(O)C(=O)C(C(N)=O)=C(O)[C@@H](N(C)C)[C@@H]3[C@@H](O)[C@H]12 [Methacycline HCl],17 ± 1.7

row,SMILES,day of extracellular matrix detachment from plate
1,C[C@]12C=CC(=O)C=C1CC[C@@H]1[C@@H]2C(=O)C[C@@]2(C)[C@H]1CC[C@]2(O)C(=O)CO [Prednisone],10.3 ± 1.1
2,C[C@H]1C[C@@H]2[C@H](C(=O)C[C@@]3(C)[C@H]2CC[C@]3(O)C(=O)CO)[C@@]2(C)C=CC(=O)C=C12 [Methylprednisone],18.3 ± 4
3,C[C@H]1C[C@H]2[C@@H]3CCC4=CC(=O)C=C[C@]4(C)[C@H]3C(=O)C[C@]2(C)[C@@]1(O)C(=O)CO [Meprednisone],18.3 ± 8.1
4,CCOC(=O)C1=C[C@@H](OC(CC)CC)[C@H](NC(C)=O)[C@@H](N)C1 [Oseltamivir Phosphate],20 ± 1.7
5,OC1(c2ccc(Cl)c(C(F)(F)F)c2)CCN(CCCC(c2ccc(F)cc2)c2ccc(F)cc2)CC1 [Penfluridol],25.5 ± 5
6,Cc1nc(C)c(Cl)c(O)c1Cl [Clopidol],18 ± 1.7
7,NC(=O)N1CCC(CC(=O)N2CCC([C@H]3c4ncc(Br)cc4CCc4cc(Cl)cc(Br)c43)CC2)CC1 [Lonafarnib],25
8,CCOC(=O)C1=C(C)NC(C)=C(C(=O)OCC)C1c1ccccc1/C=C/C(=O)OC(C)(C)C [Lacidipine],19.3 ± 6.3
9,CCC(=O)NCC[C@@H]1CCc2ccc3c(c21)CCO3 [Ramelteon],9.67 ± 1.1
10,Cc1ccc(C(=O)c2ccc(CC(=O)O)n2C)cc1 [Tolmetin Sodium],19.3 ± 1.1
11,Clc1cccc(Cl)c1NC1=NCCN1 [Clonidine HCl],11 ± 1.7
12,COc1nc(C)nc(Cl)c1NC1=NCCN1 [Moxonidine],10 ± 1.7
13,O=S(=O)(O)CCCS(=O)(=O)O [Eprodisate (disodium)],18
14,FC(F)(F)c1ccc(/C=C/c2nc(COc3ccc(CCCCn4ccnn4)cc3)co2)cc1 [Mubritinib (TAK 165)],15.7 ± 6.3
15,Cc1nc(C(=O)NCC(=O)O)c(O)c2ccc(Oc3ccccc3)cc12,23.7 ± 2.3
16,Nc1nc(=O)c2nc(CNc3ccc(C(=O)N[C@@H](CCC(=O)O)C(=O)O)cc3)cnc2[nH]1 [Folic acid],17
17,O=C1CCc2ccc(OCCCCN3CCN(c4cccc(Cl)c4Cl)CC3)cc2N1 [Aripiprazole],19.3 ± 6.3
18,O=C1CCc2cc(OCCCCc3nnnn3C3CCCCC3)ccc2N1 [Cilostazol],10.3 ± 1.1
19,Cn1nnc2c(C(N)=O)ncn2c1=O [Temozolomide],9.67 ± 1.1
20,Nc1c(CC(=O)O)cccc1C(=O)c1ccc(Br)cc1 [Bromfenac Sodium],13
21,CC1(C)S[C@@H]2[C@H](NC(=O)[C@H](NC(=O)N3CCN(S(C)(=O)=O)C3=O)c3ccccc3)C(=O)N2[C@H]1C(=O)O [Mezlocillin Sodium],13
